Assay outcomes as filed in PubChem BioAssay.
Compounds with a hit are over-represented: about 2.7% of the library has one in this group of screens.
PAFAH2 FP inh = PAFAH2 (human) inhibition; Q99487; inhibition, % at 3.39 µM; 0.99% of 340,000 active; recombinant PAFAH2, FP-rhodamine activity probe, fluorescence polarization;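 active means inhibition above the mean over all tested compounds plus 3 SD, cut at about 30% in these data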;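 further: inhibitors block probe labeling of enzyme so polarization drops; 0% = enzyme with DMSO and 100% = wells lacking PAFAH2 protein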
PAFAH1B2 inh = PAFAH1B2 (human) inhibition. P68402. recombinant PAFAH1B2, FP-rhodamine activity probe, fluorescence polarization. inhibition, % at 3.39 µM. 1.2% of 340,000 active. AID 492953;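 active means inhibition above the mean of all tested compounds plus 3 SD, cut at about 24% in these data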;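 further: 0% = enzyme with DMSO and 100% = wells lacking PAFAH1B2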
pPAFAH inh = pPAFAH (human) enzyme inhibition | inhibition, % at 3.39 µM | Q13093 | recombinant pPAFAH, FP-rhodamine probe fluorescence polarization | 1.5% of 330,000 active;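 active means inhibition above the mean inhibition across the screen plus 3 SD, cut at about 25% in these data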;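 further: inhibitors block binding of the rhodamine activity-based probe so polarization drops; 0% = enzyme with DMSO and 100% = wells lacking pPAFAH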
Target sequence (Q13093 whole entry, looked up): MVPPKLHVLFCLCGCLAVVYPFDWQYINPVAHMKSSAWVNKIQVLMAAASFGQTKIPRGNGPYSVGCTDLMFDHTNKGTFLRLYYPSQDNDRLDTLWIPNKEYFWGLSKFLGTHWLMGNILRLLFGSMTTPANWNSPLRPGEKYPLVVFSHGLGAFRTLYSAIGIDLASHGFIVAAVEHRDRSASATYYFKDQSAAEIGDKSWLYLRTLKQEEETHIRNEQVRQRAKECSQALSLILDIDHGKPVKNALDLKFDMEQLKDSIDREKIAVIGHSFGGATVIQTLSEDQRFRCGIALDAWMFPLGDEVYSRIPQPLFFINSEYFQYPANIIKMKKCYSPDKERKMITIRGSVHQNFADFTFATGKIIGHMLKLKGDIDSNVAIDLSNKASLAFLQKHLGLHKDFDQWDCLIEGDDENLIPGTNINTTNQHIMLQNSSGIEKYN
PAFAH1B3 inh = blocks human PAF acetylhydrolase 1B catalytic subunit 3. inhibition, % at 3.39 µM. AID 492972. recombinant PAFAH1B3, FP-rhodamine probe, fluorescence polarization. 0.28% of 340,000 active;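 active means inhibition above the screen-wide average of all tested compounds plus 3 SD, cut at about 25% in these data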;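 further: 0% = enzyme with DMSO only and 100% = wells lacking PAFAH1B3 protein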
Target sequence (Q15102 whole entry, looked up): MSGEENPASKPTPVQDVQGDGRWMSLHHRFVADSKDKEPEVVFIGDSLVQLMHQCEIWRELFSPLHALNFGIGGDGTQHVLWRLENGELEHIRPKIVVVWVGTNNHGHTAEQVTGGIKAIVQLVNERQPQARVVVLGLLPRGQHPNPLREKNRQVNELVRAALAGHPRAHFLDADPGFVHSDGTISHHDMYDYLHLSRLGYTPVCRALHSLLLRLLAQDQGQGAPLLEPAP
TCR-CD3 inh = human TCR-CD3 binding inhibition. TAMRA-labeled TCR probe fluorescence, biochemical. inhibition, % at 9.4 µM. 0.37% of 360,000 active. AID 651800; in the data active means inhibition above about 19%;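 further: recombinant mutant TCR 2C K166C tagged with TAMRA read by polarization; 0% = receptor in buffer alone and 100% = receptor with positive control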
* marks the source's active call; other numbers are inactive results.

COc1cc(-c2ccc(Nc3ccccc3C(=O)O)c(OC)c2)ccc1Nc1ccccc1C(=O)O was read as PAFAH2 FP inh 54*, PAFAH1B2 inh 12, PAFAH1B3 inh 29* and TCR-CD3 inh 10.
COC(C[C@@H]1O[C@H]1C(=O)[C@@H](C)OCc1ccccc1)OC was read as PAFAH2 FP inh 0, PAFAH1B2 inh 0, pPAFAH inh 4, PAFAH1B3 inh -2 and TCR-CD3 inh -2.
`O=C(O)c1ccc(-c2ccc(/C=C3\NC(=O)N(Cc4ccc(Cl)cc4)C3=O)o2)cc1Cl` gave PAFAH2 FP inh 30*, PAFAH1B2 inh 8, PAFAH1B3 inh 22 and TCR-CD3 inh 2.
For CCCCCN(C(=O)CSc1n[nH]c(-c2ccc(C)cc2)n1)c1c(N)n(CCCC)c(=O)[nH]c1=O the results were PAFAH2 FP inh -2, PAFAH1B2 inh 29*, pPAFAH inh -3, PAFAH1B3 inh 4 and TCR-CD3 inh 1.
For O=C(N/N=C/c1cc(Cl)cc([N+](=O)[O-])c1O)c1cc(-c2ccccn2)nc2ccccc12 the results were PAFAH2 FP inh 6, PAFAH1B2 inh 3, pPAFAH inh 27* and PAFAH1B3 inh 2.
For Cc1ccc(S(=O)(=O)n2ccc3c(OCCOCCSCC(NC(=O)OC(C)(C)C)C(=O)O)cccc32)cc1 (stereo not given) the results were PAFAH2 FP inh 1, PAFAH1B2 inh 81*, pPAFAH inh 15, PAFAH1B3 inh 2 and TCR-CD3 inh 2.
Screening N/C(=N\OC(=O)Cc1ccccc1)c1ccc(Br)cc1 returned PAFAH2 FP inh -1, PAFAH1B2 inh 27*, pPAFAH inh 4, PAFAH1B3 inh 10 and TCR-CD3 inh 3.
Screening O=C1/C(=C/c2ccccn2)SC(=S)N1NS(=O)(=O)c1ccccc1 returned PAFAH2 FP inh 4, PAFAH1B2 inh 7, pPAFAH inh 3, PAFAH1B3 inh 10 and TCR-CD3 inh 10.
For CN(C)C1CN(Cc2cn(Cc3ccc(C(F)(F)F)cc3)nn2)S(=O)(=O)C1 (stereo not given) the results were TCR-CD3 inh 0.
For Cc1ccccc1NS(=O)(=O)c1cccc(C(=O)Nc2cccc(C(=O)O)c2)c1 the results were PAFAH2 FP inh 1, PAFAH1B2 inh 4, pPAFAH inh 27*, PAFAH1B3 inh 1 and TCR-CD3 inh 7.
C[C@@H]1CN([C@@H](C)CO)C(=O)CCCn2nncc2CO[C@@H]1CN(C)C(=O)CCC(F)(F)F was read as TCR-CD3 inh -6.
`O=C(OCC(=O)N1CCc2ccccc21)c1ccccc1[N+](=O)[O-]` gave PAFAH2 FP inh 26, PAFAH1B2 inh -2, pPAFAH inh 1, PAFAH1B3 inh -3 and TCR-CD3 inh -1.
For CC1CCN(S(=O)(=O)c2ccc(NC(=O)C3CCCCC3C(=O)O)cc2)CC1 (stereo not given) the results were PAFAH2 FP inh 6, PAFAH1B2 inh 6 and PAFAH1B3 inh 3.
Screening Cc1ccc(C(c2nnnn2Cc2ccccc2)N2CCN(Cc3ccccc3)CC2)cc1 (stereo not given) returned PAFAH2 FP inh 0, PAFAH1B2 inh 31*, pPAFAH inh -2, PAFAH1B3 inh 1 and TCR-CD3 inh 1.
Screening C=CCn1c(O)c(N=NC(=O)CNC(=O)/C=C/c2ccc(OC)cc2)c2ccccc21 returned PAFAH2 FP inh -3, PAFAH1B2 inh 3, pPAFAH inh -1, PAFAH1B3 inh 4 and TCR-CD3 inh 9.
Cc1ccc(F)cc1NC(=O)COC(=O)C1CC2CCCC(C1)C2=O (stereo not given) was read as TCR-CD3 inh 2.
Screening C[C@H](CO)N1C[C@H](C)[C@@H](CN(C)C(=O)CCC(F)(F)F)OCc2cnnn2CCCC1=O returned TCR-CD3 inh 2.
`CN1OC[C@@H]2CN(C(=O)c3cccc4ccccc34)[C@H](c3ccccc3Br)C[C@@H]21` gave TCR-CD3 inh 0.
CC(C)(C)[C@H]1COC(=O)[C@@H](Cc2ccc(F)cc2)C/C=C\C[C@@H](CC(=O)N[C@H](CO)Cc2ccccc2)C(=O)N1 was read as PAFAH2 FP inh -5, PAFAH1B2 inh 66*, pPAFAH inh 6, PAFAH1B3 inh -6 and TCR-CD3 inh -1.
For O=C(CC1CCCC1)N[C@@H](Cc1cccnc1)C(=O)N1CCC[C@H]1C(=O)NC1CCCC1 the results were TCR-CD3 inh -4.
`CNC(=O)c1ccc(-c2sc3nc(N4CCOCC4)c4c(c3c2N)CC(C)(C)OC4)o1` gave PAFAH2 FP inh -1, PAFAH1B2 inh 9, pPAFAH inh 3, PAFAH1B3 inh 9 and TCR-CD3 inh 1.
Cc1ccc(SCCNC(=O)c2ccc([N+](=O)[O-])c(C)c2)cc1 was read as PAFAH2 FP inh 5, PAFAH1B2 inh 28*, pPAFAH inh -6, PAFAH1B3 inh 12 and TCR-CD3 inh 1.
`OCCNc1c2ccccc2nc2c(F)c(F)c(F)c(F)c12` gave PAFAH2 FP inh 1, PAFAH1B2 inh 1, pPAFAH inh 6, PAFAH1B3 inh 14 and TCR-CD3 inh 8.
`CCC1CCC(C(=O)NNC(=O)c2cc(-c3ccco3)[nH]n2)CC1` (stereo not given) gave PAFAH2 FP inh 7, PAFAH1B2 inh 2, pPAFAH inh 31*, PAFAH1B3 inh 2 and TCR-CD3 inh 1.
Screening COC(=O)CCC(=O)OC1(C)C(=O)C2=CN(CCCCO)C(c3ccc(OC)cc3)=CC2=C(Br)C1=O (stereo not given) returned pPAFAH inh 8.
For C[C@@H]1C=C(C(=O)NCc2nc3ccccc3[nH]2)O[C@H](OCc2ccc(CO)cc2)C1 the results were PAFAH2 FP inh 7, PAFAH1B2 inh 4, pPAFAH inh -4, PAFAH1B3 inh -2 and TCR-CD3 inh 3.
Screening CC(C)CC(=O)O/N=C1\C(=O)N(Cc2ccc(Cl)cc2)c2ccc([N+](=O)[O-])cc21 returned pPAFAH inh 35*.
`Cc1ccc(CC#N)c(-c2c(CC#N)ccc(C)c2C)c1C` gave TCR-CD3 inh 6.
Screening CCOc1ccc(-c2nc3scc(-c4cccs4)c3c(=O)[nH]2)cc1 returned PAFAH2 FP inh 4, PAFAH1B2 inh 2, pPAFAH inh 3, PAFAH1B3 inh 7 and TCR-CD3 inh 2.
CC(NC(=O)COC(=O)/C=C/c1ccc([N+](=O)[O-])cc1)c1ccccc1 (stereo not given) was read as PAFAH2 FP inh 12, PAFAH1B2 inh -4, pPAFAH inh 11, PAFAH1B3 inh -2 and TCR-CD3 inh 12.
`CCNC(=O)C1(C)CCCN(Cc2csc3ccccc23)C1` (stereo not given) gave TCR-CD3 inh -2.
For CCn1c(SCC(=O)N/N=C/C=C\c2ccco2)nc2ccccc21 the results were PAFAH2 FP inh 5, PAFAH1B2 inh -3, pPAFAH inh 25*, PAFAH1B3 inh -6 and TCR-CD3 inh -5.
Screening O=C(C[C@@H]1C/C=C/CC[C@@H](Cc2ccc(F)cc2)C(=O)O[C@H](c2ccccc2)CNC1=O)NCCO returned PAFAH2 FP inh -2, PAFAH1B2 inh 24*, pPAFAH inh 3, PAFAH1B3 inh -5 and TCR-CD3 inh -5.
